# Measurements: the emibetuzumab library of Makowski et al. (2022)
# This is one part of the list. How many sequences the whole screen found active is unknown.
# B1: VH:VL chains; a variant is named by its letters at X, in order (parent)
# chain 1: QVQLVQSGAEVKKPGASVKVSCKASGYTFTDYXMHWVRQAPGQGLEWMGXVNPNXXXTTYNQKFEGRVTMTTDTSTSTAYMELRSLRSDDTAVYYCARXNXLDXWGQGTTVTVSS
# chain 2: DIQMTQSPSSLSASVGDRVTITCSVSSSVSSIYLHWYQQKPGKAPKLLIYSTSNLASGVPSRFSGSGSGTDFTLTISSLQPEDFATYYCQVYSGYPLTFGGGTKVEIK
# Variants of: B1
# Test: yeast display scFab, FACS + sequencing
# Conditions: with MET
# How it was run: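 Round-3 sorted and input populations from a heavy-chain CDR mutant scFab yeast library were deep sequenced in two replicates. Sorting used FACS on cells labelled for 3 h at room temperature with 1 nM HGFR-Fc and anti-Myc in PBSB with 1% milk, keeping the top 50% antigen-positive cells. Any sequence seen in both antigen-positive samples was called a binder, while one seen only in the input was called a non-binder.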
row,Variant,antigen binding call
1,AKTKSDWV,no binding
2,VTTRDDSD,no binding
3,VAGTGDWY,no binding
4,DTEGDAGD,no binding
5,VTGESDWY,no binding
6,FRGGGFVV,no binding
7,FRGEGFSV,no binding
8,FRGGGSGV,binds
9,FRGKGSGV,binds
10,FRGEGALV,binds
11,FRGKGFGV,no binding
12,FRKGGSGV,binds
13,VTGEGALV,no binding
14,FRGEGSGV,binds
15,FRGGGVGV,binds
16,FRGGSSGV,binds
17,ARGEGSGV,no binding
18,VRGGGVGV,no binding
19,FKGGNVGV,no binding
20,FAGEGAGV,no binding
21,STEGGSVY,no binding
22,SKTKSDWA,no binding
23,SGEGGAVA,no binding
24,DEAGGDGY,no binding

row,Variant,antigen binding call
1,YRRGSALY,binds
2,YRRGSSLY,binds
3,YRRGDSLY,binds
4,YRKESAVY,binds
5,FARKSDSS,no binding
6,DKKKDVVF,no binding
7,FKTAGSAV chain 1 R67H,no binding
8,YRRGSAVY,binds
9,YRRGSYVY,no binding
10,ATGGAALD,no binding
11,YRKGGSAA,binds
12,YRKGSSAA,binds
13,VAEEDAGY,no binding
14,DARGAYLV,no binding
15,YRGKAAGV,binds
16,YRAGDFGV,no binding
17,YRGKAFGV,binds
18,YTGTSAGV,no binding
19,VKAASAVY,no binding
20,YKARGAVY,binds
21,FRARGAAY,binds
22,VTGTGAAD,no binding
23,VRARGAAD,binds
24,VAEGDAAD,no binding

row,Variant,antigen binding call
1,YRARGAAY,binds
2,YKGRSAVY,no binding
3,DRRANFLY,no binding
4,DREEGDGS,no binding
5,VEGTSAAY,no binding
6,DKATGDAY,no binding
7,VRARGAAY,binds
8,YKARGAAY,binds
9,FRRTDFVA chain 1 C22Y,no binding
10,ARRRGAAA,binds
11,ARGRGSAA,binds
12,ARRRGSAA,binds
13,AEEEGSAA,no binding
14,ARGRSDVA,no binding
15,ARKTGAGA,no binding
16,AETKGAAA,no binding
17,ARGRGSVA,binds
18,VETTDSWV,no binding
19,VAERSFGV,no binding
20,VEEAAAGV,no binding
21,FTRESFAA,no binding
22,ARAGSAWA,no binding
23,ARAGDAVA,no binding
24,ARAGGAAA,binds

row,Variant,antigen binding call
1,SKGKGAGF,binds
2,SKGKGAGD,binds
3,SKGRGAGS,binds
4,DAGKGAGD,no binding
5,SKGRSDVF,no binding
6,YKGKGSGF,binds
7,YKGKGFGF,no binding
8,YKGKGAGF,binds
9,DGEGGDWD,no binding
10,VGRTSFGF,no binding
11,YKAGGFWF,no binding
12,YKAGGSLF,binds
13,YKGKGSLF,binds
14,VKGRADWF,no binding
15,VTGEDDVV,no binding
16,VKGRADAV,no binding
17,ARGRGSSS,binds
18,AATTDSSS,no binding
19,SRGRGSSS,binds
20,SRGRGSLS,binds
21,SGTADSSS,no binding
22,SRGRGVLV,no binding
23,SAGRGDGS,no binding
24,SEGRGDGA,no binding

row,Variant,antigen binding call
1,AKTKSDGV,no binding
2,ATGGDSGD,no binding
3,YAGRGDGA,no binding
4,VKGRGVGA,binds
5,VEGRGDGA,no binding
6,YKGRGVGA,binds
7,AKGRGDGA,no binding
8,VTGGDDGY,no binding
9,VRGGSDGY,binds
10,ARERGDGY,no binding
11,VAGTGDGY,no binding
12,VTGGGDGS,no binding
13,VRARGDGY,binds
14,VRGGDDGV,no binding
15,VEARGDGA,no binding
16,VRGGGDGY,binds
17,DAERTDGV,no binding
18,AEAGADVV,no binding
19,VRRRGALA,binds
20,YRREGSLA,binds
21,YRRRGSLA,binds
22,VAEKGALA,no binding
23,YRRRGALA,binds
24,VTEGGALA,no binding

row,Variant,antigen binding call
1,YTREGAVA,no binding
2,YAREGSGA,no binding
3,VKGRADSV,no binding
4,YRRGGALA,binds
5,YREETSGA,no binding
6,YRRRSSLA,binds
7,FRAGGSGA,binds
8,FRARGSGA,binds
9,FKAGGSGA,no binding
10,FAARDSGA,no binding
11,FRARGAGA,binds
12,FEAGDSGA,no binding
13,ARARGSGA,no binding
14,FRAGGAGA,binds
15,DKGEGDLA,no binding
16,VEEEGSGA,no binding
17,DRRGSDAV,no binding
18,YRRGSSAV,binds
19,YRRGGSAV,binds
20,YRREGSVV,binds
21,YKREGSAV,no binding
22,YRREGSAV,binds
23,VATRAVGA,no binding
24,VKGRSDAS,no binding

row,Variant,antigen binding call
1,DTGGGDAA,no binding
2,FRRGSSAV,binds
3,VRRGSDGV,no binding
4,VRRGSSAV,binds
5,VTTKSSAV,no binding
6,FTREASAV,no binding
7,VRTEDDWY,no binding
8,SEEEGDVA,no binding
9,YTTGGDVA,no binding
10,VTAGDDGS,no binding
11,DTTGSDVF,no binding
12,YRTRSSAV,binds
13,YRTRSAAV,binds
14,YRRRGSSF,binds
15,YRRRGASF,binds
16,STGGNDAD,no binding
17,YKGKGALA,binds
18,YKGEGDLA,no binding
19,YKGKGSLA,binds
20,YKAGGALA,binds
21,YKAGGFGA,no binding
22,YKGKGFGA,no binding
23,FAAETDVF,no binding
24,AARADDWD,no binding

row,Variant,antigen binding call
1,DTGEDDVY,no binding
2,SAGEGSLV,no binding
3,DRAETDVY,no binding
4,SAAGGASD chain 1 L45S,no binding
5,YTTKSDGV,no binding
6,VTGTGDGA,no binding
7,STGGDDGA,no binding
8,FREGGALD,binds
9,FRRGGALD,binds
10,FRRGGSLD,binds
11,FARAAALD,no binding
12,YRRGGALD,binds
13,DARGGSLD,no binding
14,YARGGDLD,no binding
15,VEKEGDGA,no binding
16,AKAGSYGV,no binding
17,FRGGGSLD,binds
18,FRKGGSLD,binds
19,FRGGGDWD,no binding
20,FRAEGSLD,binds
21,ATGRASLD,no binding
22,ARRGSSLD,binds
23,YTEGDDWY,no binding
24,SEARSDGF,no binding

row,Variant,antigen binding call
1,DAKENDVA,no binding
2,YTGGDDVD,no binding
3,FRKGTALD,binds
4,FRGKGAGA,binds
5,FRGKGSGA,binds
6,FRTKSDLA,no binding
7,FKGKGFGA,no binding
8,FKGKGSGA,no binding
9,FRGKGSLA,binds
10,FREKGDLA,binds
11,VKEKGDLA,no binding
12,DAKKNASF,no binding
13,VTREGAVA,no binding
14,YTEGDDGA,no binding
15,FRGKGAAA,binds
16,FRGKSAAA,binds
17,VTGRAAWV,no binding
18,YTERGDVY,no binding
19,YRAGDDVY,no binding
20,YRRRGDVY,binds
21,YRRRGAVY,binds
22,YRRRGFWY,no binding
